A short description of assay [1]: NS1 protein of Zika virus - qHTS assay to identify small molecule inhibitors in human HEK 293 cells (AID 1347053). Further: nearly all actives have a fitted effect of over 55% in size. Further: potency means the concentration at half of the fitted maximal effect.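 On activity change, negative = inhibition: series mostly up to about 46 µM; plate controls were infected untreated cells for no effect and uninfected cells for full effect.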 The essentials:
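Inhibition of NS1 expression was scored in HEK 293 cells given compound 1 h ahead of MR766 virus (MOI = 0.5). Following 24 h at 37 C, two anti-NS1 antibodies generated a TR-FRET signal, scaled between uninfected and infected controls.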
(In general: qHTS replaces the single test concentration by a dilution series.)

Assay [2] is described as follows: qHTS of pediatric cancer cell lines to identify multiple opportunities for drug repurposing: Primary screen for TC32 cells (AID 1347089). Further: nearly all actives have a fitted effect of over 60% in size. Further: potency means the concentration at half of the fitted maximal effect. On activity change, negative = cytotoxic: on the % scale 0 is the no-effect control and ±100 the full control effect. The essentials: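 Luminescent ATP read-out (CellTiter-Glo) of metabolically active TC32 cells after 48 h exposure. Concentration-response curves came from 11-point (MIPE, 0.78 nM–46 µM) or 8-point (NPC, 0.59 nM–46 µM) primary titrations; follow-up used 11 points.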

Assay [3] can be described thus: qHTS of pediatric cancer cell lines to identify multiple opportunities for drug repurposing: Primary screen for DAOY cells (AID 1347090). Further: nearly all actives have a fitted effect of over 55% in size. Further: potency means the concentration at half of the fitted maximal effect.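 On activity change, negative = cytotoxic: series mostly up to about 46 µM; plate controls were DMSO for no effect and bortezomib for full effect.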 The essentials:
(§1)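 Eight- or eleven-point concentration series, 48 h treatment at 37 degrees C in growth media; readout CellTiter-Glo luminescence. Potency and efficacy were taken from the concentration-response curves.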

The nature of assay [4]: qHTS of pediatric cancer cell lines to identify multiple opportunities for drug repurposing: Primary screen for SJ-GBM2 cells (AID 1347091). Further: potency means the concentration at half of the fitted maximal effect.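 On activity change, negative = cytotoxic: plate controls were DMSO neutral control for no effect and bortezomib for full effect.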 The essentials:
as §1

Assay [5] has as its target T1, Tyrosine-protein phosphatase non-receptor type substrate 1 (Homo sapiens) + Leukocyte surface antigen CD47 (Homo sapiens) (UniProt P78324+Q08722). Nature of the assay: CD47-SIRPalpha protein protein interaction - LANCE assay qHTS validation (AID 1347057; active means well fitted curve in the direction sought with a large enough effect in the signal ratio, with a control signal flat, not every such curve was filed as active; the % refers to the signal ratio; further: series mostly up to about 38 µM; 0% is about no effect). The essentials: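 First, His-tagged CD47 and Eu-labelled anti-His antibody met the compound for 30 min; next, site-specifically biotinylated SIRPalpha was added for 30 min; finally streptavidin-APC was added before reading the TR-FRET ratio.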
For orientation: In TR-FRET formats the signal depends on donor and acceptor labels being close together.

In assay [6] the target is T1, Tyrosine-protein phosphatase non-receptor type substrate 1 (Homo sapiens) + Leukocyte surface antigen CD47 (Homo sapiens). Nature of the assay: CD47-SIRPalpha protein protein interaction - Alpha assay qHTS validation (AID 1347059).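 Further: bead proximity luminescence from CD47 binding SIRPalpha after compound preincubation with SIRPalpha.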 Further: potency means the concentration at half of the fitted maximal effect. On activity change, negative = inhibition: on the % scale 0 is the no-effect control and ±100 the full control effect. The essentials: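 Soluble extracellular domains: Avi-tag biotinylated SIRPalpha (25 nM) preincubated 30 min RT with compound, then 6His-CD47 (12.5 nM) 30 min; Ni-NTA acceptor and streptavidin donor beads (10 ug/mL) 30 min, AlphaScreen read. PBS pH 7.4, 0.05% IGEPAL.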

Assay [7] addresses Parathyroid hormone/parathyroid hormone-related peptide receptor (Homo sapiens) (UniProt Q03431). Nature of the assay: qHTS for PTHR1 Agonists: Optimization Screen against the NCGC LOPAC library (AID 1347079).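 Further: GloSensor cAMP luminescence in HEK-293 GP2 cells expressing human PTHR1 with IBMX; 0% is about no effect.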 The essentials: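 Compounds were tested across a qHTS titration. PTHR1-expressing GP2 cells report cAMP rises via GloSensor luminescence after 1 hr compound exposure at 37C with IBMX present.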

The target in assay [8] is Atrial natriuretic peptide receptor 2 (Homo sapiens) (UniProt P20594). Nature of the assay: Natriuretic polypeptide receptor (hNpr2) antagonism - Pilot subtype selectivity assay (AID 1347050; calls by dose curve; further: potency means the concentration at half of the fitted maximal effect; on activity change, negative = inhibition: on the % scale 0 is the no-effect control and ±100 the full control effect). The essentials: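 cGMP-sensor HEK293/hNpr2 cells; 2% GloSensor reagent 2 h RT; compounds 30 min; baseline luminescence read; 1 nM hNppC agonist 20 min RT; final luminescence read by CCD camera. Antagonism = reduced post-agonist signal.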

Assay [9] is described as follows: P-glycoprotein substrates identified in KB-8-5-11 adenocarcinoma cell line, qHTS therapeutic library screen (AID 1346987). Further: nearly all actives have a fitted effect of over 65% in size. Further: potency means the concentration at half of the fitted maximal effect. The essentials:
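P-gp-mediated resistance screen: KB-8-5-11 cells treated 72 h with compounds in dose-response. CellTiter-Glo viability.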

A short description of assay [10]: qHTS of pediatric cancer cell lines to identify multiple opportunities for drug repurposing: Primary screen for A673 cells (AID 1347092). Further: nearly all actives have a fitted effect of over 45% in size. Further: potency means the concentration at half of the fitted maximal effect. On activity change, negative = cytotoxic: on the % scale 0 is the no-effect control and ±100 the full control effect. The essentials: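 Cell viability of A673 measured by CellTiter-Glo ATP luminescence after 48 hours compound exposure. Dilution series spanned 0.78 nM to 46 µM (MIPE, 11-point) or 0.59 nM to 46 µM (NPC, 8-point); bortezomib 2.3 uM positive control.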

Unmarked numbers belong to inactive results. Results filed as inconclusive are left out. Active and inactive are the calls of the source. Unless noted, the call rests on the fitted dose curve; in most records, active means well fitted curve in the direction sought with a large enough effect; inconclusive means small, poorly fitted or top-dose-only effect, or another doubt; inactive means no such curve, though single readings can be large; an effect the other way counts as inactive or inconclusive. *1 amine or outer side, *2 acyl side, *3 side chain or, on linkers, in order; H or OH if unused. Where a SMILES comes first, the peptide text is derived from it. Bridges are numbered along the chain shown (N, C = ends). [ ]: non-standard residue; d: D form. The star is where a group is joined. ξ: configuration not given here. X10 = NC1=NCCC(C(N[*:1])C(=O)[*:2])N1; ΔAla(3-NHCONH2) = NC(=O)NC=C(N)C(=O)O; ξβ3hOrn = NCCCC(N)CC(=O)*; Dap = NC[CH](N)C(=O)O

Atrial natriuretic peptide receptor 2 (Homo sapiens), sequence (P20594 whole entry, looked up): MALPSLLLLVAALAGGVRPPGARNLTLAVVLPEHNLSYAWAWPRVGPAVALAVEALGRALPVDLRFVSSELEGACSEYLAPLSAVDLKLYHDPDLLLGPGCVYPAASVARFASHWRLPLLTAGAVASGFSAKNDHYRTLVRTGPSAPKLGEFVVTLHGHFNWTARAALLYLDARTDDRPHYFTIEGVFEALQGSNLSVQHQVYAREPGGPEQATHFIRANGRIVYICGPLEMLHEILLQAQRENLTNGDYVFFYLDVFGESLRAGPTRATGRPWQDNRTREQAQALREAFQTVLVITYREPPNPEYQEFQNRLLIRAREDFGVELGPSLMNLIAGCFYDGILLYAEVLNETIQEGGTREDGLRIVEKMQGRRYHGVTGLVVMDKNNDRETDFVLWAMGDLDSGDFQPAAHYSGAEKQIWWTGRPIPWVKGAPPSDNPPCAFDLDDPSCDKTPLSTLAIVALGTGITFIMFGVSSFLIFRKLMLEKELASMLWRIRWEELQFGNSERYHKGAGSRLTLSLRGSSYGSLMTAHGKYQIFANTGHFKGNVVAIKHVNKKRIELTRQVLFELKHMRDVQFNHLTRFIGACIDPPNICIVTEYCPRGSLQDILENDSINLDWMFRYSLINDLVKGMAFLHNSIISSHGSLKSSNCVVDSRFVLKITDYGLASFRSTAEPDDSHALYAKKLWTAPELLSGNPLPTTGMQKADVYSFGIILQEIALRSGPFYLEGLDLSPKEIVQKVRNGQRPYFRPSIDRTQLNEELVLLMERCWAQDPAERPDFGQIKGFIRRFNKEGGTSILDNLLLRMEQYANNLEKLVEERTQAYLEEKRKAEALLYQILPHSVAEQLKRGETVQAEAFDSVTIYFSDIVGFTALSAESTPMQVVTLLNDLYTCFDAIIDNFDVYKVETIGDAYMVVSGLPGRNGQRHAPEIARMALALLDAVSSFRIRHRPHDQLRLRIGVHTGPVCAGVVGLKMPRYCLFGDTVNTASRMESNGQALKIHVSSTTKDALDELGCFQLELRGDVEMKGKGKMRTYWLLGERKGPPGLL
Parathyroid hormone/parathyroid hormone-related peptide receptor (Homo sapiens), sequence (Q03431 whole entry, looked up): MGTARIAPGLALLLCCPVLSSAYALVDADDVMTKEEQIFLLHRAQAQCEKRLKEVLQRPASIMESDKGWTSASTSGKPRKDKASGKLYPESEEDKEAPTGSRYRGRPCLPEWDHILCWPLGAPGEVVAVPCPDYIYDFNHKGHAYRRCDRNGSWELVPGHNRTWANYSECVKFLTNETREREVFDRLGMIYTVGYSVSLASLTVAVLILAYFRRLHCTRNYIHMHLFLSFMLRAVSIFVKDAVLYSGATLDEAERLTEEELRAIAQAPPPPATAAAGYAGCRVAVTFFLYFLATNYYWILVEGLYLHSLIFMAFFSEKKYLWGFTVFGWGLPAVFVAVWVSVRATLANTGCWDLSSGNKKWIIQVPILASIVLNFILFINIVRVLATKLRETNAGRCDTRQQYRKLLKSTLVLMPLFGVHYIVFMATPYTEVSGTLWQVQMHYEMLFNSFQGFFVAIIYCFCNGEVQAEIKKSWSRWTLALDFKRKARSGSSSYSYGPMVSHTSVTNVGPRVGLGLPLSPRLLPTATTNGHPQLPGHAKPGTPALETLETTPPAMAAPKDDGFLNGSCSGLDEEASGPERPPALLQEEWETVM
T1 sequence (P78324 whole entry, looked up): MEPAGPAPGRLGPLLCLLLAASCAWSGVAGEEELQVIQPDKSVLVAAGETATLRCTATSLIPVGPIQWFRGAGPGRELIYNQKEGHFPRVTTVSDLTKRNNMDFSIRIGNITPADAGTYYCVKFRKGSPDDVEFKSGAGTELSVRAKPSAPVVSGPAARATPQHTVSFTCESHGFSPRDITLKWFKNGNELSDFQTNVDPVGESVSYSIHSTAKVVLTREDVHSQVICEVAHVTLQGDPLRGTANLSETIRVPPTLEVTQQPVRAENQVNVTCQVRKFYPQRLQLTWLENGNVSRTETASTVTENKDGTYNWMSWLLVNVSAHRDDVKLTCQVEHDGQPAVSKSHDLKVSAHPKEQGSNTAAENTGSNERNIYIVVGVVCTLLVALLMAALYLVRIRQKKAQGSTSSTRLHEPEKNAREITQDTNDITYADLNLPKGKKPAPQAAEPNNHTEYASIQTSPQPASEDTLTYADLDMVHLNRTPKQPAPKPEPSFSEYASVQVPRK
T1 sequence (Q08722 whole entry, looked up): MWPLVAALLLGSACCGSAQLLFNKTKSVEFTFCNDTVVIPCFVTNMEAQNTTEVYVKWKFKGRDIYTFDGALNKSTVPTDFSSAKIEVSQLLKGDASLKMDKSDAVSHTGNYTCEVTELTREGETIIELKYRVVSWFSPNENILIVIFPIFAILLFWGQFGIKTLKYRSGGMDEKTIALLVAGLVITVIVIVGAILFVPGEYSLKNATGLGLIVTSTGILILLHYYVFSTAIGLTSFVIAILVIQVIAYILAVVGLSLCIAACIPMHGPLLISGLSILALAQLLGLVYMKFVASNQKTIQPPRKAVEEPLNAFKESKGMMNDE

In the case of `CC(C)(C)NCC(O)COc1ccccc1OCC1CCCO1` (stereo not drawn), the Potency entry in assay [1], in assay [2], in assay [3] and in assay [4] was “inactive” each time.

Consider `CCOCCn1c(C2CCN(CCc3ccc(C(C)(C)C(=O)O)cc3)CC2)nc2ccccc21`, for which the Potency entry in [1], in assay [2], in assay [3] and in assay [4] was “inactive” in each case.

Consider `CCN(CC)CCNC(=O)c1ccc(NS(C)(=O)=O)cc1`, for which the Potency result in assay [1] and in assay [6] was “inactive” throughout. The result in assay [5] and in [7] was inactive.

As for `C[N+](C)(C)CCO`, the Potency result in assay [8] and in assay [6] was “inactive” in each case. For the same molecule, the result in assay [5] and in [7] was inactive.

For `CN1CC(=O)N2[C@H](c3ccc4c(c3)OCO4)c3[nH]c4ccccc4c3C[C@@H]2C1=O`, the Potency result in assay [1], in assay [2], in assay [3] and in assay [4] was “inactive” in each case.

Consider `O=C(CCC1CCN(Cc2ccccc2)CC1)c1ccc2c(c1)NCCCC2`, for which the Potency entry in assay [1], in assay [2] and in assay [3] was “inactive” each time.

Consider `Clc1ccc2c(c1)N=C(N1CCNCC1)c1ccccc1N2`, for which, in assay [8], the Potency was 14.7 µM (active). Besides, the Potency result in [1] and in [6] was “inactive” each time. Moreover, the result in assay [5] and in assay [7] was inactive.

Take `COC(=O)[C@H]1[C@H]2C[C@@H]3c4[nH]c5cc(OC)ccc5c4CCN3C[C@H]2C[C@@H](OC(=O)/C=C/c2ccc(O)c(OC)c2)[C@@H]1OC`: the Potency result in [1], in assay [2] and in assay [3] was “inactive” in each case.

As to `COc1ccc(-n2nc(CCC(=O)N(C)O)cc2-c2ccc(Cl)cc2)cc1`, the Potency entry in assay [1] is “inactive”. For the same molecule, in assay [2], the Potency is 16.7 µM (active).

`O=[N+]([O-])c1ccc(-c2nc(-c3ccc(F)cc3)c(-c3ccncc3)[nH]2)cc1`: the Potency entry in assay [8] and in assay [1] was “inactive” throughout. Further, the outcome in [5] and in assay [7] was inactive.

As for `C#CC(C)(CC)OC(=O)c1ccccc1C(=O)O` (stereo not drawn), the Potency entry in assay [1], in assay [2], in [3] and in assay [4] was “inactive” each time.

For `CC(C)CCCC(C)NCCC(C)C` (stereo not drawn), the Potency entry in assay [1], in [2], in [3] and in [4] was “inactive” each time.

Take `CC(=O)OCC[N+](C)(C)C`: the Potency entry in assay [9], in assay [3], in assay [4] and in [10] was “inactive” in each case.

Regarding `CCCCCCCCCCCC[N+](C)(C)Cc1ccccc1`, the Potency entry in [9] and in [4] was “inactive” throughout. Besides, the figures for the Potency in assay [3] and in assay [10] were 16.8 µM (active) and 8.41 µM (active), respectively.

With `CC(=O)N(CC(=O)N(C)C)c1ccccc1`, the Potency result in [1], in [2], in assay [3] and in [4] was “inactive” each time.

Turning to `O=S(=O)(O)c1ccc2nc(-c3ccccc3)[nH]c2c1`, the Potency result in assay [1] and in assay [2] was “inactive” throughout.

Consider `O=[N+]([O-])c1ccc(O)c2ncccc12`, for which the Potency in assay [1] was 6.31 µM (active); in assay [2], 13.3 µM (active); in assay [3], 2.66 µM (active); in assay [4], 2.66 µM (active).

`COc1cc2nc(Cl)nc(N)c2cc1OC`: the Potency result in assay [1], in assay [2], in [3] and in assay [4] was “inactive” each time.

Turning to `CCCC(=O)O[C@]1(C(=O)CC)CC[C@H]2[C@@H]3CCC4=CC(=O)CC[C@]4(C)[C@H]3[C@@H](O)C[C@@]21C`, the Potency entry in assay [1], in assay [2], in [3] and in assay [4] was “inactive” throughout.

On to `NCCCC(N)CC(=O)NCC1NC(=O)C(CO)NC(=O)C(N)CNC(=O)C(C2CCN=C(N)N2)NC(=O)C(=CNC(N)=O)NC1=O` (stereo not drawn) (H-[Dap]S[Dap](ξβ3hOrn)[ΔAla(3-NHCONH2)][X10]; lactam 1-C; configuration not given here), for which the activity change, negative = inhibition in assay [1] is 1.27% [at 0.593 µM]. The activity change, negative = cytotoxic is 5.9% [at 0.594 µM] in assay [2], 6.38% [at 0.597 µM] in [3] and 34.8% [at 0.597 µM] in [4].

For `Cc1cc(CCCOc2c(C)cc(-c3noc(C(F)(F)F)n3)cc2C)on1`, the Potency result in assay [1], in assay [2], in [3] and in assay [4] was “inactive” in each case.

In the case of `CCCCCCCCCCCCCCCCCCN(C)C`, the Potency result in assay [1], in assay [2], in assay [3] and in [4] was “inactive” each time.

As to `COc1cccc2c1[C@@H]1CN(CCCCn3c(=O)[nH]c4c(sc5ncc(-c6ccccc6)nc54)c3=O)C[C@@H]1CO2`, the Potency entry in [8], in assay [1] and in [6] was “inactive” in each case. The outcome in [5] and in [7] was inactive.

With `Cc1cccc(N(C)C(=S)Oc2ccc3c(c2)C2CCC3C2)c1` (stereo not drawn), the Potency result in assay [1] and in assay [2] was “inactive” in each case. In addition, in assay [3], the Potency is 26.6 µM (active).

`N[C@@H](Cn1ccc(=O)c(O)c1)C(=O)O`: the Potency entry in assay [8] and in [1] was “inactive” throughout. Moreover, the Potency in [6] is 0.0585 µM (active). Besides, in assay [7], the molecule was called inactive.

As to `Nc1ccc2cc3ccc(N)cc3nc2c1`, the Potency in [9] is 14.6 µM (active); in assay [3], 26.6 µM (active); in assay [10], 13.3 µM (active).

On to `COC(=O)C1=CO[C@@H](O)[C@@H]2C(CO)=CC[C@H]12`, for which the Potency entry in [8], in [1] and in assay [6] was “inactive” in each case. Besides, the outcome in assay [5] and in assay [7] was inactive.

On to `COc1ccc(CCC(C)=O)cc1`, for which the Potency result in assay [1], in [2], in [3], in assay [4] and in assay [10] was “inactive” throughout.

Take `CN(C)CCN(Cc1ccsc1)c1ccccn1`: the Potency result in assay [1], in assay [2], in [3], in assay [4] and in assay [10] was “inactive” each time.

`CSCC[C@H](NC(=O)[C@H](Cc1c[nH]c2ccccc12)NC(=O)CCNC(=O)OC(C)(C)C)C(=O)N[C@@H](CC(=O)O)C(=O)N[C@@H](Cc1ccccc1)C(N)=O`: the Potency entry in assay [1], in assay [2], in assay [3], in assay [4] and in assay [10] was “inactive” each time.

With `Cc1cccc(OCC(O)CNC(C)(C)C)c1C` (stereo not drawn), the Potency result in assay [1], in assay [2], in assay [3], in assay [4] and in assay [10] was “inactive” in each case.

Turning to `CCCCCCCC(=O)[O-].CCCCCCCC(=O)[O-].[Zn+2]`, the Potency result in assay [1], in assay [2], in assay [3], in assay [4] and in [10] was “inactive” each time.

With `COC(=O)/C=C(/C)N`, the Potency result in [1], in [2], in assay [3], in assay [4] and in assay [10] was “inactive” each time.

Take `COC(=O)c1cc(Cl)c(NC(C)=O)cc1OC`: the Potency entry in [1], in [2], in [3], in assay [4] and in [10] was “inactive” each time.

With `CC(C)(Oc1ccc(Cl)cc1)C(=O)OCCCOC(=O)C(C)(C)Oc1ccc(Cl)cc1`, the Potency entry in [1], in [2], in assay [3], in [4] and in assay [10] was “inactive” each time.

In the case of `CN1CC[C@H](c2c(O)cc(O)c3c(=O)cc(-c4ccccc4Cl)oc23)[C@H](O)C1`, the Potency was 1.58 µM (active) in assay [1]; 0.592 µM (active) in assay [2]; 0.531 µM (active) in assay [3]; 0.106 µM (active) in [4]; 0.106 µM (active) in [10].

Values taken from PubChem BioAssay (NCATS).
